The results in this text go back to the supplement of paper PMC12645437, “Orthogonal IMiD-Degron Pairs Induce Selective Protein Degradation in Cells” (ACS Chemical Biology, 2025).

The assay has as its target T1, CRBN, Q96SW2.
T1 chain: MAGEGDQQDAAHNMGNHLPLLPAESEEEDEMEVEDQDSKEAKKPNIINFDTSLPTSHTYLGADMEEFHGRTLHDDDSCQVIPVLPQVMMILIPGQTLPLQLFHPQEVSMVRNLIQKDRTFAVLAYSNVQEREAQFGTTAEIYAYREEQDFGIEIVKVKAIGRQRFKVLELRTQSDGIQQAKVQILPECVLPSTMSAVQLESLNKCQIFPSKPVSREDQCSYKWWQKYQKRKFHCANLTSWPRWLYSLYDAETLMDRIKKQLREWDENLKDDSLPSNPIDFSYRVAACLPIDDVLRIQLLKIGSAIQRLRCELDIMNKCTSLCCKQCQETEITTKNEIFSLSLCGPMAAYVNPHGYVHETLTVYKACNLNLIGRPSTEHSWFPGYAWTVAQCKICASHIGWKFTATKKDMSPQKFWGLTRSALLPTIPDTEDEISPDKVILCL
Description: log2 fold change of degron read counts, EGFP-low vs EGFP+ sorted cells (limma voom), compound-induced degradation; higher = more compound-induced degradation of the degron-EGFP fusion; degrons are variants of IKZF1/3 zinc finger 2; compound dose not given here. To be noted: Jurkat, 18 h.

The mark [1] stands for this setting: compound: compound 19 (5-tert-butyl-thalidomide).
Setting [2] is: compound: compound 22 (5-morpholino-thalidomide).
Setting [3] is: compound: compound 33 (diphenyl IMiD analogue).

Whole data set: some 8,300 sequences, median “log2 fold change of degron read counts, EGFP-low vs EGFP+ sorted cells (limma voom), compound-induced degradation” near -1.1, cut for the highest 2% near 3.2. The sample as a whole holds a higher share of the highest values than the screen did.
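Further: pooled lentiviral library of zinc finger degron-EGFP fusions in mCherry-positive Jurkat cells, FACS-sorted after compound exposure, with degron abundance counted by next-generation sequencing.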

As for FSCDVCGALFTQKGNLLRHIKL [46F_47S_49D_50V_52G_53A_54L_55F_67L_, Q9UKT9], the “log2 fold change of degron read counts” value is -1.17 under setting [1], -1.66 under setting [2], 0.461 under setting [3] and -2.2 (compound: thalidomide).
In the case of FECEQCGAGFTQKGNLLRHIKL [46F_47E_49E_50Q_52G_53A_54G_55F_67L_, Q9UKT9], the “log2 fold change of degron read counts” value runs as follows: under setting [1], -1.66; under setting [2], -2.94; under setting [3], -1.37; (compound: thalidomide) -1.37.
FRCSVCGHNFTQKGNLLRHIKL [46F_47R_49S_50V_52G_53H_54N_55F_67L_, Q9UKT9]: the “log2 fold change of degron read counts” value was -2.2 under setting [1], -2.6 under setting [2], -2.8 under setting [3] and -2.89 (compound: thalidomide).
In the case of FICEICGHSFTQKGNLLRHIKL [46F_47I_49E_50I_52G_53H_54S_55F_67L_, Q9UKT9], the “log2 fold change of degron read counts” value is, setting by setting: under setting [1], -3.27; under setting [2], -2.78; under setting [3], -2.2; (compound: thalidomide) -2.17.
On to FCCDICGAEFTQKGNLLRHIKL [46F_47C_49D_50I_52G_53A_54E_55F_67L_, Q9UKT9], for which the “log2 fold change of degron read counts” value is, setting by setting: under setting [1], 0.189; under setting [2], -0.292; under setting [3], -0.603; (compound: thalidomide) -0.702.
Consider FTCNQCGHTFTQKGNLLRHIKL [46F_47T_49N_50Q_52G_53H_54T_55F_67L_, Q9UKT9], for which the “log2 fold change of degron read counts” value is, setting by setting: under setting [1], -3.38; under setting [2], -3.31; under setting [3], -3.66; (compound: thalidomide) -2.92.
In the case of FMCDVCGAIFTQKGNLLRHIKL [46F_47M_49D_50V_52G_53A_54I_55F_67L_, Q9UKT9], the “log2 fold change of degron read counts” value runs as follows: under setting [1], -2.28; under setting [2], -2.09; under setting [3], 0.171; (compound: thalidomide) -1.7.
The corresponding values for FNCNICGARFTQKGNLLRHIKL [46F_47N_49N_50I_52G_53A_54R_55F_67L_, Q9UKT9] are 1.28, 0.255, -1.05 and -0.266.
With FQCNICGARFTQKGNLLRHIKL [46F_47Q_49N_50I_52G_53A_54R_55F_67L_, Q9UKT9], the “log2 fold change of degron read counts” value by setting is: under setting [1], -0.916; under setting [2], 0.973; under setting [3], 0.399; (compound: thalidomide) 3.26.
The corresponding values for FWCNICGARFTQKGNLLRHIKL [46F_47W_49N_50I_52G_53A_54R_55F_67L_, Q9UKT9] are 2.19, 3.34, 0.85 and 0.523.
Consider FTCNICGARFTQKGNLLRHIKL [46F_47T_49N_50I_52G_53A_54R_55F_67L_, Q9UKT9], for which the “log2 fold change of degron read counts” value is 0.313 under setting [1], 1.57 under setting [2], 0.916 under setting [3] and 2.41 (compound: thalidomide).
The corresponding values for FLCNICGARFTQKGNLLRHIKL [46F_47L_49N_50I_52G_53A_54R_55F_67L_, Q9UKT9] are -1.1, -1.89, -0.701 and 0.842.
The corresponding values for FYCNICGARFTQKGNLLRHIKL [46F_47Y_49N_50I_52G_53A_54R_55F_67L_, Q9UKT9] are 1.83, 2.47, -0.345 and -0.644.
For LHCPICGFWCTQKGNLLRHIKL [46L_47H_49P_50I_52G_53F_54W_55C_67L_, Q9UKT9], the “log2 fold change of degron read counts” value is, setting by setting: under setting [1], 1.34; under setting [2], 1.54; under setting [3], 2.54; (compound: thalidomide) 1.59.
On to FQCPICGHNFTQKGNLLRHIKL [46F_47Q_49P_50I_52G_53H_54N_55F_67L_, Q9UKT9], for which the “log2 fold change of degron read counts” value was -2.9 under setting [1], -1.92 under setting [2], -1.21 under setting [3] and 0.375 (compound: thalidomide).
Turning to LQCPICGFTCTQKGNLLRHIKL [46L_47Q_49P_50I_52G_53F_54T_55C_67L_, Q9UKT9], the “log2 fold change of degron read counts” value was found to be 1.75 under setting [1], 2.59 under setting [2], 2.54 under setting [3] and 3.66 (compound: thalidomide).
LHCPICGFTCTQKGNLLRHIKL [46L_47H_49P_50I_52G_53F_54T_55C_67L_, Q9UKT9]: the “log2 fold change of degron read counts” value by setting is: under setting [1], 2.75; under setting [2], 2.97; under setting [3], 2.8; (compound: thalidomide) 2.34.
As to LVCPICGFTCTQKGNLLRHIKL [46L_47V_49P_50I_52G_53F_54T_55C_67L_, Q9UKT9], the “log2 fold change of degron read counts” value is, setting by setting: under setting [1], 1.27; under setting [2], 2.61; under setting [3], 2.22; (compound: thalidomide) 3.21.
The corresponding values for LSCPICGFTCTQKGNLLRHIKL [46L_47S_49P_50I_52G_53F_54T_55C_67L_, Q9UKT9] are 3.13, 2.83, 2.48 and 2.59.
For LLCPICGFTCTQKGNLLRHIKL [46L_47L_49P_50I_52G_53F_54T_55C_67L_, Q9UKT9], the “log2 fold change of degron read counts” value runs as follows: under setting [1], 0.147; under setting [2], 0.286; under setting [3], 1.38; (compound: thalidomide) 2.64.
LICPICGFTCTQKGNLLRHIKL [46L_47I_49P_50I_52G_53F_54T_55C_67L_, Q9UKT9]: the “log2 fold change of degron read counts” value was 0.369 under setting [1], 2.36 under setting [2], 2.13 under setting [3] and 2.81 (compound: thalidomide).
With LACPICGFTCTQKGNLLRHIKL [46L_47A_49P_50I_52G_53F_54T_55C_67L_, Q9UKT9], the “log2 fold change of degron read counts” value under setting [1] worked out at 3.68, the “log2 fold change of degron read counts” value under setting [2] worked out at 3.23, the “log2 fold change of degron read counts” value under setting [3] worked out at 2.51 and the “log2 fold change of degron read counts” value (compound: thalidomide) was determined as 2.61.
For LRCPICGFTCTQKGNLLRHIKL [46L_47R_49P_50I_52G_53F_54T_55C_67L_, Q9UKT9], in that order: 0.326, 0.593, 1.93 and 2.23.
Regarding LFCPICGFTCTQKGNLLRHIKL [46L_47F_49P_50I_52G_53F_54T_55C_67L_, Q9UKT9], the “log2 fold change of degron read counts” value runs as follows: under setting [1], 3.39; under setting [2], 3.54; under setting [3], 2.49; (compound: thalidomide) 2.69.
Take LTCPICGFTCTQKGNLLRHIKL [46L_47T_49P_50I_52G_53F_54T_55C_67L_, Q9UKT9]: the “log2 fold change of degron read counts” value under setting [1] worked out at 1.57, the “log2 fold change of degron read counts” value under setting [2] is 3.31, the “log2 fold change of degron read counts” value under setting [3] was found to be 2.65 and the “log2 fold change of degron read counts” value (compound: thalidomide) was 3.44.
Take LKCPICGFTCTQKGNLLRHIKL [46L_47K_49P_50I_52G_53F_54T_55C_67L_, Q9UKT9]: the “log2 fold change of degron read counts” value by setting is: under setting [1], -0.865; under setting [2], -1.65; under setting [3], -1.59; (compound: thalidomide) 0.662.
The corresponding values for LMCPICGFTCTQKGNLLRHIKL [46L_47M_49P_50I_52G_53F_54T_55C_67L_, Q9UKT9] are -0.0285, 1.97, 2.76 and 2.79.
